The results in this text go back to PubChem BioAssay (NCI).

Some test systems named below: NCI-H23 lung; NCI-H226 lung; HOP-62 NSCLC; NCI-H460 lung; HOP-92 NSCLC; NCI-H522 lung; A549/ATCC NSCLC; 786-0 renal; DU-145 prostate; K-562 leukemia; MALME-3M melanoma; MDA-MB-231 breast; RXF 393 renal; SF-268 CNS; SF-295 CNS; SF-539 CNS; UACC-257 melanoma; M14 melanoma; COLO 205 colon.
What all share (assay): NCI-60 one-dose screen, 48 h (100 = growth as untreated, 0 = no growth, -100 = all killed)
Conditions in all cases: 10 µM unless noted

About 83,000 compounds went through this panel and 20% of them were active in at least one assay; those are over-represented in the sample as a whole.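 Single-concentration screen, 48 h exposure, 96-well plates. Endpoint: percent growth. Below 10 = active.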 Values without a mark were called inactive. The source made the active and inactive calls.

`CCOC(=O)C1=C(N)Oc2c(sc3c(F)cccc23)C1c1ccc(O)cc1` (centres undefined): the growth was 30.8% in the assay with NCI-H23 lung; 55.2% with NCI-H226 lung; 55.4% in the assay on HOP-62 NSCLC; 30.4% in the assay with NCI-H460 lung; 34.6% with HOP-92 NSCLC; 26.9% in the assay on NCI-H522 lung. For the same compound, the growth in the assay with A549/ATCC NSCLC was 40.5%; in the assay on 786-0 renal, 59.6%; in the assay on DU-145 prostate it was 66.8%; in the assay with K-562 leukemia it was 12.6%; in the assay with MALME-3M melanoma it was 54.4%; in the assay with MDA-MB-231 breast it was 36.9%. Further, the growth in the assay with RXF 393 renal is 46.1%; with SF-268 CNS it was 37%; in the assay on SF-295 CNS it was 56.3%; in the assay with SF-539 CNS, 42.5%; in the assay on UACC-257 melanoma it was 49.8%; with M14 melanoma it was 22.9%.
For the compound `O=S(=O)(Nc1ccc(F)cc1F)c1ccc(-c2cnc(C3CC3)o2)cc1`, the growth was 38% in the assay with NCI-H23 lung; 64.3% in the assay on NCI-H226 lung; 39.7% with HOP-62 NSCLC; 16.3% in the assay with NCI-H460 lung; 44.4% in the assay with HOP-92 NSCLC; 13.4% with NCI-H522 lung. In addition, the growth in the assay on A549/ATCC NSCLC is 41.5%; in the assay on 786-0 renal, 44%; with COLO 205 colon it was 16.2%; in the assay on DU-145 prostate, 40.7%; in the assay on K-562 leukemia it was 18.2%; with MALME-3M melanoma, 34.8%. The growth was 53% in the assay with MDA-MB-231 breast; -1.92% (active) in the assay with RXF 393 renal; 44.6% with SF-268 CNS; 30.7% with SF-295 CNS; 1.19% (active) in the assay on SF-539 CNS; 64% in the assay with UACC-257 melanoma. The growth in the assay with M14 melanoma is 4.25% (active).
Consider `CCC(=O)Oc1ccc(-c2ccccc2)cc1Br`, for which the growth is 101% in the assay on NCI-H23 lung; 96.1% in the assay with NCI-H226 lung; 104% with HOP-62 NSCLC; 98.8% in the assay with NCI-H460 lung; 87.7% in the assay with HOP-92 NSCLC; 108% with NCI-H522 lung. For the same compound, the growth with A549/ATCC NSCLC is 105%; in the assay on 786-0 renal, 105%; in the assay with COLO 205 colon it was 109%; in the assay on DU-145 prostate, 107%; with K-562 leukemia, 107%; in the assay on MALME-3M melanoma it was 109%. Also, the growth with MDA-MB-231 breast was 103%; in the assay with RXF 393 renal it was 106%; in the assay with SF-268 CNS, 103%; in the assay on SF-295 CNS, 104%; with SF-539 CNS it was 106%; in the assay on UACC-257 melanoma it was 106%. In addition, the growth in the assay on M14 melanoma is 102%.
As for `Nc1nc2ccccc2c2c1S(=O)(=O)c1ccc(Cl)cc1C2=O`, the growth was 37.9% in the assay on NCI-H23 lung; 63.1% in the assay on NCI-H226 lung; 30.2% in the assay with HOP-62 NSCLC; 23.5% in the assay with NCI-H460 lung; -25.4% (active) in the assay on HOP-92 NSCLC; -73.5% (active) in the assay on NCI-H522 lung. Further, the growth with A549/ATCC NSCLC is 46.8%; in the assay with 786-0 renal, 16.2%; in the assay with COLO 205 colon, -18% (active); with DU-145 prostate, 26.3%; in the assay with K-562 leukemia, 11.5%; in the assay on MALME-3M melanoma it was -21% (active). Besides, the growth was 17.5% in the assay on MDA-MB-231 breast; 10.2% in the assay with RXF 393 renal; 24.4% in the assay on SF-268 CNS; 31.8% in the assay on SF-295 CNS; 11.2% in the assay on SF-539 CNS; 24.7% with UACC-257 melanoma. In addition, the growth with M14 melanoma was 17.8%.
For `CC(C)=CCCC(C)c1ccc(C)c2c1OCN(CCCCCO)C2` (centres undefined), the growth in the assay on NCI-H23 lung was 91.3%; in the assay with NCI-H226 lung it was 98.4%; in the assay with HOP-62 NSCLC, 92.5%; in the assay with NCI-H460 lung it was 81.1%; with HOP-92 NSCLC it was 27.7%; in the assay with NCI-H522 lung, -1.75% (active). Further, the growth is 82.5% in the assay with A549/ATCC NSCLC; 69.5% with 786-0 renal; 90% in the assay on COLO 205 colon; 109% in the assay on DU-145 prostate; 31.1% with K-562 leukemia; 93.6% in the assay with MALME-3M melanoma. For the same compound, the growth in the assay with MDA-MB-231 breast is 93.4%; with RXF 393 renal it was 90.1%; in the assay on SF-268 CNS, 97.5%; in the assay with SF-295 CNS it was 110%; in the assay with SF-539 CNS, 84.5%; in the assay on UACC-257 melanoma, 78.4%. The growth in the assay on M14 melanoma was 84.2%.
